# ± gives the standard deviation. The full ranking holds about 5,500 sequences; the median of “pre-steady-state target cleavage rate” is about 0.1, and the highest 2% start at about 0.64. The sample holds the highest values, similar sequences and a random draw of the others, so the mix is not that of the screen.
# Test system: MIWI (PIWIL1) piRISC loaded with piRNA #2 (30 nt)
# Assay: pre-steady-state target cleavage rate (min^-1); MIWI and MILI are mouse PIWI proteins and EfPiwi is from a freshwater sponge; tags in brackets are library labels; higher = faster piRNA-guided slicing of the target
# Details: guide: piRNA #2 5'p-UUAGGUAACCCAGUAGAUCCAGAGGAAUUC; auxiliary factor: 500 nM mouse GTSF1
# In short: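 Cleave-'n-Seq: a transcribed, DNA-blocked target RNA library (0.1 nM) was mixed with 1 nM active affinity-purified piRISC carrying one synthetic guide, with or without 500 nM GTSF1 partner protein, in HEPES–potassium acetate buffer at 33 °C for 0–8 or 0–960 min. Uncleaved targets were sequenced and normalised to depth and to weakly complementary targets. Three trials were pooled, and k3 was capped at 0.0001 min^-1. The pre-steady-state cleavage rate came from a burst-and-steady-state fit.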
row,Sequence,pre-steady-state target cleavage rate
1,CUUAAGGUCUGGAUCUCCUGGGUUACCUAA,0.0565 ± 0.013
2,CUAUUCCUCUGGAUCUACUGGGUUACCAAA,0.477 ± 0.061
3,CUUAUCCUCUCCAUCUACUGGGUUACCUAA,0.422 ± 0.033
4,CAAUUCCUCUGGAACUACUGGGUUACCAAA,0.289 ± 0.055
5,CAAUUCCUCUGCAUCUACUGCGUUACCUAA,0.666 ± 0.058
6,GAAUUCCUCUCGUUCUACUGGGUUACCUAA,0.793 ± 0.058
7,CUAAUCCUCUGGAUCUACUGGGUUACCUAA,0.412 ± 0.061
8,CUUUUCCUCUCGAUCUACUGGGUUUCCUAA,0.509 ± 0.058
9,CAAUUCCACUGGUUCUACUGGGUUACCUAA,0.593 ± 0.041
10,CUAUUCCUCUGGAACUACUGGGUUUCCUAA,0.337 ± 0.12
11,CAAUUCCUCUAGGAUCUACUGGGUUACCUAA,0.434 ± 0.048
12,CAAUUCCACUGGAUCUACUGGGUUACCAAA,0.456 ± 0.083
13,CUUUUCCUCUCGAUCAACUGGGUUACCUAA,0.553 ± 0.039
14,CUUAACCUCUGGUUCUACUGCGUUACCUAA,0.754 ± 0.077
15,CAAUUCCUGUGGAUCUACAGGGUUACCUAA,0.268 ± 0.036
16,CUUAAGGACUGGAUCUACAGCGUUACCUAA,0.00714 ± 0.0051
17,CUAUUCCUCUGCUUCUACUGGGUUACCUAA,0.516 ± 0.04
18,CUUUUCCUCUGGUUCUACUGGGUUACCUAA,0.621 ± 0.042
19,CUUAUCCUCUGGAUCUACUGGGAUACCUAA,0.302 ± 0.039
20,CUAUUCCAUCUGGAUCUACUGGGUUACCUAA,0.537 ± 0.053
21,CUUUUCCUCUGGUUCUACUGGGUUUCCUAA,0.522 ± 0.19

row,Sequence,pre-steady-state target cleavage rate
1,CAAUUCCUCUGGUUCUACUGGGAUACCUAA,0.145 ± 0.038
2,CUUAAGGAGUAGAUCUACUGGGUUACCUAA,0.00567 ± 0.0048
3,CAAUUCCUCUCGAUCUACUGGGUUACCUUA,0.69 ± 0.056
4,CUUAUGCUCUGGAUCUACUGGGUUACCUAA,0.124 ± 0.02
5,CUUAUCCUCUGGAUCUACUGGGUUAUCCUAA,0.413 ± 0.057
6,CUUAACCACUGGAACUACUGGGUUACCUAA,0.292 ± 0.025
7,CUUUUCCUCUGGAUCUACUGGGAUUCCUAA,0.087 ± 0.033
8,CUUAACCUGCUGGAUCUACUGGGUUACCUAA,0.356 ± 0.036
9,CUUUUCCUCUGGAUCUACUGGGUUACGUAA,0.664 ± 0.034
10,CUUAACCACUGGAUCUACUGGGUUACGUAA,0.402 ± 0.031
11,CAAUUCCUCUGGUUCUACUGGGUUACGUAA,0.688 ± 0.045
12,CUUAACCCUGGAUCUACUGGGUUACCUAA,0.326 ± 0.033
13,GAAUUCCUCUCGAUCUACUGGGUUACCUUA,0.629 ± 0.069
14,CUUAAGGACUGGAUCAACUGGCUUACCUAA,0.0268 ± 0.022
15,CUUAUCCUCUGGAUCUACUGGAUUACCUAA,0.402 ± 0.049
16,CUAUUCCUCUCGUUCUACUGGGUUACCUAA,0.75 ± 0.077
17,GAAUUCCUCUGGAUCUACUGGAGUUACCUAA,0.00576 ± 0.0035
18,CAAUUCCUCUGGAUCUACUGGUGUUACCUAA,0.0066 ± 0.0037
19,CUUAUCCUCUGGAUUACUGGGUUACCUAA,0.481 ± 0.04
20,GAAUUCCUCUCGAUCUACUGGGUUACCAAA,0.564 ± 0.067
21,CUAUUCCUCAGGUUCUACUGGGUUACCUAA,0.584 ± 0.05

row,Sequence,pre-steady-state target cleavage rate
1,GAAUUCCUCUCGAUCUACUGGGUUUCCUAA,0.524 ± 0.06
2,CUUAACCUCUGGAUCUACUGGGUUACACUAA,0.344 ± 0.042
3,CAAUUCCUCUGGAUCUACUGGAGUUACCUAA,0.00382 ± 0.0035
4,CUUAAGGACUGGAUCUACUGGGUUAACUAA,0.116 ± 0.042
5,CAAUUCCUCUGGAUCUACUGGGUUUCCUUA,0.281 ± 0.067
6,CUAUUCCUCUGGAUCUUCUGGGUUACCUAA,0.412 ± 0.054
7,GUAUUCCUCUCGAUCUACUGGGUUACCUAA,0.193 ± 0.044
8,GAAUUCGUCUGGAUCUACUGGGUUAGCUAA,0.293 ± 0.068
9,CUAUUCCUCUGGUUCUACUGGGUUACCUAA,0.711 ± 0.043
10,CAAUUCCUCUCGAUCUACUGGGUUACCAAA,0.904 ± 0.073
11,GAAAUCCUCUGGAUCUACUGGGUUACGUAA,0.532 ± 0.058
12,CUAUUCCUCUGGAUAUACUGGGUUACCUAA,0.772 ± 0.057
13,CUUUUCCUCUGGAUAUACUGGGUUACCUAA,0.628 ± 0.04
14,CAAUUCCUCAGGAUCUACUGGGUUACGUAA,0.594 ± 0.058
15,CUAUUCCUCGGAUCUACUGGGUUACCUAA,0.447 ± 0.083
16,GAAUUCCUCUGGAUCUGCUGGGUUACCUAA,0.213 ± 0.044
17,CAAUUCCUCUGGAUCUACUGGGUUACCUGA,0.328 ± 0.086
18,CUUAACCUCUCGAUCUACUGGGUUACCUUA,0.373 ± 0.034
19,CUAUUCCUCUGGAUCUACUGGGUAACCUAA,0.231 ± 0.042
20,CUUAUCCUCUCGAUCUACUGGGUUACGUAA,0.728 ± 0.046
